# GALK inhibitor = qHTS Assay for Inhibitors of Human Galactokinase (GALK) | P51570 | Purified GALK, Kinase-Glo residual ATP luminescence | Potency, µM (doses to about 57.5 µM), for the others: at the top dose activity change, negative = inhibition, most hits filed as inhibitors | 0.007% of 270,000 active | AID 1868, 2009; further: potency means the concentration at half of the fitted maximal effect
#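 Galactose (100 uM) and ATP (35 uM) were turned over by 5 nM GALK for 1 h at RT. Kinase-Glo Plus then converted the remaining ATP into a luminescent signal.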
# FBPA coupling cs = qHTS Assay for Inhibitors of Fructose-1,6-bisphosphate Aldolase from Giardia Lamblia: Coupling assay counterscreen; 0.67% of 290,000 active; AID 2472, 2010; activity change, negative = inhibition, % at 58.2 µM, hits read low; coupling enzyme system counterscreen, AmpLite Red fluorescence; in the data active means activity change below about -30%
#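 Coupling enzymes only (glyceraldehyde-3-phosphate) + compound, at 57.5 uM final, 10 min RT; add substrate/coupling/AmpLite Red mix, 20 min RT; fluorescence ex 525/em 598 nm. Actives flag coupling-system interference.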
# TrxR1 substrate = qHTS Assay for Substrates of Mammalian Selenoprotein Thioredoxin Reductase 1 (TrxR1): qHTS; Thioredoxin reductase 1, cytoplasmic (Rattus norvegicus), O89049; purified TrxR1 substrate turnover, NADPH consumption readout; Potency, µM (titrated, usually from 114 µM), without a hit: top-dose activity change, negative = substrate turnover; 0.01% of 390,000 active; further: potency means the concentration at half of the fitted maximal effect; nearly all actives have a fitted effect of over 50% in size
# Target sequence (O89049 whole entry, looked up): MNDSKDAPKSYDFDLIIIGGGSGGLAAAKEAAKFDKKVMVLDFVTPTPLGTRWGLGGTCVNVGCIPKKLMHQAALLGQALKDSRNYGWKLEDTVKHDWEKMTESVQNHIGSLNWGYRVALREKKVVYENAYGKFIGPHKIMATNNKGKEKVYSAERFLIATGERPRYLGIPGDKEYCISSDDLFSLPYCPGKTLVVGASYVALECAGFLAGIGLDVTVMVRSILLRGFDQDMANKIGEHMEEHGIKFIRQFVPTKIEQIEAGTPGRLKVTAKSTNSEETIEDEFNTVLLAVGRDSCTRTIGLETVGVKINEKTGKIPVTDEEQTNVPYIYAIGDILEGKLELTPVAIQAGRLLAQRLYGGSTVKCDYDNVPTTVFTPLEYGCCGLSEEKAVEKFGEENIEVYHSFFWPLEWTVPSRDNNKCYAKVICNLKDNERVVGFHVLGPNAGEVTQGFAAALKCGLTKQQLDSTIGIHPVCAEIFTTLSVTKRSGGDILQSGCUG
#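 Rat TrxR1, dispensed at 90 nM, was prereduced with 400 uM NADPH (final) for 5 min at ~22 deg C, then incubated with compound 15 min before 400 uM selenite. A first-read NADPH fluorescence drop versus no-compound background flagged substrates.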
# VP16 counter = VP16 counterscreen qHTS for inhibitors of ROR gamma transcriptional activity; Drosophila S2 Gal4-VP16 UAS-luciferase, luminescence, 20 h; Potency, µM (highest dose often 53.6 µM), without a hit: top-dose activity, negative = inhibition, most hits filed as inhibitors; 3.5% of 310,000 active; AID 2546, 2010;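 further: Gal4-VP16 expression switched on by copper sulfate through the metallothionein promoter; potency means the concentration at half of the fitted maximal effect; nearly all actives have a fitted effect of over 50% in size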
# rTrxR1 inhibitor = qHTS Assay for Inhibitors of Mammalian Selenoprotein Thioredoxin Reductase 1 (TrxR1): qHTS | AID 588453, 2011 | recombinant rTrxR1, NADPH fluorescence consumption, selenite substrate | Potency, µM (titrated, usually from 114 µM), inactives show at the highest dose activity change, negative = inhibition, hits mostly inhibitors | 1% of 390,000 active; further: potency means the concentration at half of the fitted maximal effect; nearly all actives have a fitted effect of over 65% in size
#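 Rat TrxR1 (90 nM in the dispensed reagent) was pre-reduced with 400 uM NADPH for 5 min at room temperature, then incubated with compound for 15 min. After 400 uM selenite was added, NADPH fluorescence (Ex 340/Em 450 nm) was followed for 8 min.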
# RORg inh = qHTS for inhibitors of ROR gamma transcriptional activity; Drosophila S2 Gal4-RORgamma UAS-luciferase reporter, 20 h; Potency, µM (series often up to 53.6 µM), for the others: at the highest dose activity change, negative = inhibition, hits mostly inhibitors; 5.4% of 310,000 active; AID 2551, 2010; further: potency means the concentration at half of the fitted maximal effect; nearly all actives have a fitted effect of over 60% in size
#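 A Gal4/UAS one-hybrid system in insect cells: metallothionein-promoter Gal4–ROR gamma fusion plus Photinus luciferase reporter. Copper sulfate 700 uM final, 20 hr ambient incubation, luminescent detection after 10 min with reagent.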
# The depositor's hits bear a star; u = inconclusive; x = not tested or not shown; ! = not active in a repeat; [ ] = another dose, or the depositor's remark. Rows were chosen to be rich in hits. Some 5.9% of all compounds tested hit in one or more screens of this group. Unless noted, the call rests on the fitted dose curve; in most records, active means well fitted curve in the direction sought with a large enough effect; inconclusive means small, poorly fitted or top-dose-only effect, or another doubt; inactive means no such curve, though single readings can be large; an effect the other way counts as inactive or inconclusive. On the % scale 0 is the no-effect control and ±100 the full control effect.
SMILES,GALK inhibitor,FBPA coupling cs,TrxR1 substrate,VP16 counter,rTrxR1 inhibitor,RORg inh
C[C@H]1O[C@@H](O[C@H]2[C@@H](O)C[C@H](O[C@H]3[C@@H](O)C[C@H](O[C@H]4CC[C@]5(C)C6CC[C@]7(C)[C@@H](C8=CC(=O)OC8)CC[C@]7(O)C6CC[C@@H]5C4)O[C@@H]3C)O[C@@H]2C)C[C@H](O)[C@@H]1O (some centres not stated),x,6,x,-12%,x,2.5µM*
COc1cc(C(c2c(O)c3ccccc3oc2=O)c2c(C)n(C)n(-c3ccccc3)c2=O)ccc1OCC(=O)O (configuration not stated),x,x,2%,x,-1%,x
CCC(=NCc1cc(OC)cc(OC)c1)c1c(O)[nH]c(=O)[nH]c1=O,x,1,3%,5%,10%,1%
O=[N+]([O-])C(Br)Br,x,x,x,11µM*,x,13µM*
Cn1nc(-c2ccccc2)nc2c(=O)n(C)c(=O)nc1-2,x,x,40µM*,x,u,x
O=C(c1cc2cc(Cl)ccc2[nH]1)N1CCC2(CC1)OCCO2,-3%,x,-5%,-18%,45µM*,16%
C=C1C(=O)OC2C1CCC(C)C1(O)C=CC(=O)C21C (configuration not stated),x,x,4%,x,u,x
COc1ccccc1NC1(C#N)CCCCC1,-1%,-2,-4%,10%,1%,1%
O=C(c1ccc(Cl)cc1)C1CCCN(Cc2ccon2)C1 (configuration not stated),0%,-1,2%,8%,22%,0%
O=C(COc1ccccc1)N1CCN(CCN2C(=O)c3cccc4cccc(c34)C2=O)CC1,-2%,2,1%[57.1 µM],1%,-25%,12%
CC[C@@H]1CN2CCc3cc(OC)c(OC)cc3[C@@H]2C[C@@H]1C[C@H]1NCCc2cc(OC)c(OC)cc21,x,-1,x,-95%,x,1.1µM*
C=C1C(C)C2C(Cc3ccccc3)NC(=O)C23C(OC(C)=O)C=CC(C)(O)CC(C)CC=CC3C1O (configuration not stated),x,x,15%[57.1 µM],x,17%[57.1 µM],x
CC1CCCCC1n1c(-c2cccnc2)n[nH]c1=S (configuration not stated),12%,0,-6%,u,-31%,10µM*
CCc1n[nH]c(=S)n1/N=C/c1c(C)nn(-c2ccccc2)c1Cl,-2%,3,8%[57.1 µM],u,1%[57.1 µM],7.1µM*
COc1ccc2c(c1)c(C(=O)O)c(C)n2CC(C)C,-4%,-4,12%,-7%,14%,19%
CC1(C)N(O)C(c2ccc(C(=O)O)cc2)=[N+]([O-])C1(C)C,x,-51*,x,0%,x,26%
CC1(C)N(O)C2CCCCC2N1O (configuration not stated),0%,-2,5%,u,-12%[57.1 µM],16µM*
COc1ccc(CN2CCN(Cc3ccccc3F)CC2)cc1,x,2,-11%[57.1 µM],-4%,4%[57.1 µM],19%
CCc1ccc(-c2nn(Cc3ccccc3)cc2C=O)cc1,-2%,1,-10%[57.1 µM],28%,-10%[57.1 µM],u
CCN1C(=O)/C(=C/c2ccc3c(c2)CCN3CCCCl)C(=O)NC1=S,-2%,1,-5%,4%,28µM*,11%
CC[C@@H]1CN2CCc3cc(OC)c(OC)cc3[C@H]2C[C@@H]1C[C@H]1NCCc2cc(OC)c(OC)cc21,x,0,x,u,x,0.56µM*
O=[N+]([O-])c1ccc(Cl)c([N+](=O)[O-])c1,x,x,1%,x,2.8µM*,x
Cc1c(C=C2C(=O)N(C)C(=S)N(C)C2=O)c2ccccc2n1CC(=O)NCC1CCCO1 (configuration not stated),-9%,x,-10%,2%,13µM*,-26%
CC1(C)CC2CC(C)(CN2S(=O)(=O)c2cccc(C(=O)OCC(=O)NC(N)=O)c2)C1 (configuration not stated),x,x,2%[57.1 µM],x,u,x
COc1c(C)cc(C(=O)C2CCCN(Cc3cnc(C)s3)C2)cc1C (configuration not stated),3%,2,3%[57.1 µM],6%,8%[57.1 µM],30%
SMILES,GALK inhibitor,FBPA coupling cs,TrxR1 substrate,VP16 counter,rTrxR1 inhibitor,RORg inh
O=C(N/N=C/c1c(O)n(CCC2=CCCCC2)c(=S)[nH]c1=O)c1ccccc1,x,10,-15%,u,-21%,5µM*
O=C(N/N=C/c1c(O)n(CCC2=CCCCC2)c(=O)[nH]c1=O)c1ccccc1,0%,9,-16%,u,-32%,11µM*
CN(C(=O)Oc1ccc(Cl)c2cccnc12)c1ccccc1,0%,-1,-3%,13%,-2%,u
CC[C@@]1(O)C(=O)OCc2c1cc1n(c2=O)Cc2cc3c(N)cccc3nc2-1,-1%,-23,10%,0.35µM*,24%,0.02µM*
COc1ccc(C(CNC(=O)Cc2ccc(Cl)c(Cl)c2)N2CCCCC2)cc1 (configuration not stated),-2%,x,-10%,-6%,-12%,-12%
C=C1C(=O)O[C@@H]2C[C@@H](C)[C@@H]3C4OC4C(=O)[C@@]3(C)[C@@H](O)[C@H]12 (some centres not stated),2%,6,0%,4µM*,-18%,2.8µM*
O=C(N/N=C\c1ccc(COc2ccc([N+](=O)[O-])cc2)o1)c1cccc(Cl)c1,2%,0,-11%,2.5µM*,-22%,1.8µM*
CC(C)NS(=O)(=O)c1ccc(OCC(=O)N2CCN(Cc3ccc4c(c3)OCO4)CC2)c(Cl)c1,-4%,0,0%[57.1 µM],u,-14%[57.1 µM],-24%
CCC(C(=O)O)C1CCC(C)C(C(C)C(O)C(C)C(=O)C(CC)C2OC3(C=CC(O)[C@@]4(CC[C@](C)(C5CC[C@@](O)(CC)C(C)O5)O4)O3)C(C)CC2C)O1 (some centres not stated),x,4,x,2.2µM*,x,1.8µM*
COc1cc(N2CCOCC2)ccc1/C=C1\C(=O)NC(=O)N(Cc2ccc3c(c2)OCO3)C1=O,-4%,3,-14%,-8%,-72%,28%
O=C(Cc1ccccc1)NC(Oc1ccccc1Cl)C(Cl)(Cl)Cl (configuration not stated),0%,-2,10%[57.1 µM],-2%,u,-1%
O=C(N/N=C/c1c(O)n(-c2ccccc2)c(=S)[nH]c1=O)c1ccccc1,x,0,0%[57.1 µM],4%,3%[57.1 µM],7.9µM*
COc1ccc2[nH]cc(CCN)c2c1,x,3,11%[57.1 µM],-15%,17%[57.1 µM],4%
O=C1CCCN1C(=O)c1cncc(Br)c1,2%,5,5%,12%,9%,-24%

# Assay outcomes deposited in PubChem by National Center for Advancing Translational Sciences (NCATS).
